Measured values published in PubChem BioAssay AID1159580 (chemical genetic matrix, 2015).
Where “and” joins values, the source holds several entries; their conditions need not be identical. Equal entries are not always repeated. About 2,000 (36%) of roughly 5,500 compounds were called active. Not shown: some 18% with an inconclusive outcome. No stated cut-off is given here; in the data, active means normalized growth mostly below about 0.91 (no sharp cut-off); inconclusive means no clear call, values can overlap the other calls; inactive means mostly above about 0.92. The list shows a part of the results.

Experiment: chemical genetic growth profiling, strain panel (AID 1159580);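 further: tested at 20 µM; growth read once vehicle control cultures reached saturation at 30 °C; 1 = growth at the plate median or of vehicle wells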
Conditions: S. cerevisiae deletion strains, growth OD

Measured: normalized growth

CC(=O)O[C@]1(C(C)=O)CCC2C3C=C(C)C4=CC(=O)CCC4(C)C3CCC21C (stereo partly specified)
inactive: locus YAL021C, strain ccr4, stronger effect = lower value 1.04 | locus YAL026C, strain drs2, stronger effect = lower value 0.961 | locus YAL030W, strain snc1, stronger effect = lower value 0.959 | locus YBL061C, strain skt5, stronger effect = lower value 0.932 | locus YBR009C, strain hhf1, stronger effect = lower value 0.916 | locus YBR021W, strain FUR4, stronger effect = lower value 0.924 | locus YBR023C, strain chs3, stronger effect = lower value 0.92 | locus YBR171W, strain sec66, stronger effect = lower value 0.926 | locus YBR229C, strain ROT2, stronger effect = lower value 0.985 | locus YBR231C, strain swc5, stronger effect = lower value 0.933 | locus YBR279W, strain paf1, stronger effect = lower value 0.993 | locus YCL011C, strain gbp2, stronger effect = lower value 0.975 | locus YCL016C, strain dcc1, stronger effect = lower value 0.971 | locus YCL029C, strain bik1, stronger effect = lower value 0.958 | locus YCL069W, strain vba3, stronger effect = lower value 0.929 | locus YCR088W, strain abp1, stronger effect = lower value 0.958 | locus YDL005C, strain med2, stronger effect = lower value 0.934 | locus YDL035C, strain GPR1, stronger effect = lower value 0.908 | locus YDL040C, strain nat1, stronger effect = lower value 0.968 | locus YDL074C, strain BRE1, stronger effect = lower value 0.784 | locus YDL101C, strain DUN1, stronger effect = lower value 0.982 | locus YDL134C, strain PPH21, stronger effect = lower value 0.996 | locus YDL185W, strain tfp1, stronger effect = lower value 0.984 | locus YDL192W, strain arf1, stronger effect = lower value 0.957 | locus YDR001C, strain nth1, stronger effect = lower value 0.964 | locus YDR069C, strain doa4, stronger effect = lower value 0.978 | locus YDR101C, strain arx1, stronger effect = lower value 0.969 | locus YDR150W, strain NUM1, stronger effect = lower value 0.993 | locus YDR159W, strain sac3, stronger effect = lower value 0.892 | locus YDR195W, strain ref2 0.976 | locus YDR297W, strain sur2, stronger effect = lower value 0.951 | locus YDR318W, strain mcm21, stronger effect = lower value 0.92 | locus YDR334W, strain swr1, stronger effect = lower value 0.962 | locus YDR335W, strain msn5, stronger effect = lower value 0.957 | locus YDR388W, stronger effect = lower value 0.975 | locus YEL003W, strain gim4, stronger effect = lower value 0.941 | locus YEL037C, strain rad23, stronger effect = lower value 0.969 | locus YEL061C, strain CIN8 (second series), stronger effect = lower value 0.959 | locus YEL061C, strain CIN8, stronger effect = lower value 0.989 | locus YER015W, strain faa2, stronger effect = lower value 0.971 | locus YER016W, strain bim1, stronger effect = lower value 0.966 | locus YER110C, stronger effect = lower value 0.958 | locus YER111C, strain swi4, stronger effect = lower value 0.963 | locus YER155C, strain BEM2, stronger effect = lower value 1.01 | locus YFR010W, strain ubp6, stronger effect = lower value 0.961 | locus YGL078C, strain dbp3, stronger effect = lower value 0.992 | locus YGL167C, strain pmr1, stronger effect = lower value 0.955 | locus YGL173C, strain kem1, stronger effect = lower value 0.92 | locus YGL227W, strain vid30, stronger effect = lower value 0.968 | locus YGL240W, strain doc1, stronger effect = lower value 0.925 | locus YGL248W, strain PDE1, stronger effect = lower value 0.992 | locus YGL253W, strain hxk2, stronger effect = lower value 0.915 | locus YGR252W, strain gcn5, stronger effect = lower value 0.862 | locus YHR013C, strain ard1, stronger effect = lower value 0.998 | locus YHR027C, strain rpn1, stronger effect = lower value 0.981 | locus YHR079C, strain IRE1 (second series), stronger effect = lower value 0.969 | locus YHR079C, strain IRE1, stronger effect = lower value 0.958 | locus YHR094C, strain hxt1, stronger effect = lower value 0.98 | locus YHR129C, strain ARP1, stronger effect = lower value 0.94 | locus YHR200W, strain rpn10, stronger effect = lower value 0.956 | locus YIL066C, strain RNR3, stronger effect = lower value 0.878 | locus YIL073C, strain SPO22, stronger effect = lower value 0.887 | locus YIL125W, strain kgd1, stronger effect = lower value 0.982 | locus YIR030C, strain dcg1, stronger effect = lower value 0.973 | locus YJL092W, strain hpr5, stronger effect = lower value 0.944 | locus YJL095W, strain BCK1 (second series), stronger effect = lower value 0.931 | locus YJL115W, strain asf1, stronger effect = lower value 0.973 | locus YJL134W, strain LCB3, stronger effect = lower value 0.989 | locus YJL154C, strain vps35, stronger effect = lower value 0.964 | locus YJL164C, strain tpk1, stronger effect = lower value 0.951 | locus YJL168C, strain set2, stronger effect = lower value 0.969 | locus YJL187C, strain SWE1 (second series), stronger effect = lower value 0.98 | locus YJR066W, strain TOR1, stronger effect = lower value 0.929 | locus YJR075W, strain HOC1, stronger effect = lower value 0.952
0.917 (active) and 0.949 (inactive): locus YHR030C, strain SLT2, stronger effect = lower value
active: locus YAL013W, strain DEP1, stronger effect = lower value 0.897 | locus YDR137W, strain rgp1, stronger effect = lower value 0.775 | locus YDR162C, strain NBP2, stronger effect = lower value 0.804 | locus YDR392W, strain spt3, stronger effect = lower value 0.445 | locus YDR502C, strain sam2, stronger effect = lower value 0.904 | locus YER155C, strain BEM2 (second series), stronger effect = lower value 0.859 | locus YER167W, strain BCK2, stronger effect = lower value 0.88 | locus YGL086W, strain mad1, stronger effect = lower value 0.91 | locus YGR078C, strain PAC10, stronger effect = lower value 0.836 | locus YGR135W, strain pre9, stronger effect = lower value 0.883 | locus YGR229C, strain SMI1, stronger effect = lower value 0.643 | locus YHR142W, strain chs7, stronger effect = lower value 0.815 | locus YJL129C, strain trk1, stronger effect = lower value 0.854 | locus YJL166W, strain qcr8, stronger effect = lower value 0.863 | locus YJR043C, strain POL32, stronger effect = lower value 0.85
0.741 (active) and 0.98 (inactive): locus YJL095W, strain BCK1, stronger effect = lower value
